This passage reports z-score results from PubChem BioAssay.

This assay is described as follows: compound effects on lung adenocarcinoma cell viability – A549, calcein-AM fluorescence, 48 h, basal, profiling panel (AID 1162). Also: test concentration not given here. Conditions: higher = more signal.
On to `CC(C)(C)OC(=O)CC[C@]1(C(=O)NCCN2CCOCC2)N=C(c2ccc(OCCCO)cc2)O[C@H]1c1ccccc1N=[N+]=[N-]`, for which the z-score is -0.877.
For `CCOC(=O)[C@H]1C/C=C/C[C@H](C(=O)OCC)C(=O)O[C@H]2[C@@H](OC)O[C@H](CO)[C@@H](OC(=O)Nc3ccc(OC)cc3)[C@@H]2OC1=O`, the z-score is 2.98.
Consider `O=C1NC(=O)C2C1C=CC(C(O)c1c(F)cccc1Cl)N2Nc1ccccn1` (stereo not given), for which the z-score is 0.0619.
Take `COc1ccc([Si](C)(C)[C@@H]2[C@@H](CCO)O[C@]3(C(=O)N(Cc4cccc(N5C(=O)c6ccccc6Oc6ccccc65)c4)c4ccccc43)[C@H]2C)cc1`: the z-score was -0.799.
In the case of `Cc1ccc(S[C@]2(C(=O)NCc3ccccc3)CC(=O)N(C(C)C)[C@@H]2c2ccc(CO)cc2I)cc1`, the z-score was -0.897.
With `CC(C)CCC[C@@H](C)[C@H]1CC[C@@]2(C)C3=C(CC[C@]12C)[C@@]1(C)CC[C@H](OC(=O)c2ccc(Br)cc2)C(C)(C)C1CC3` (stereo not given in full), the z-score was 0.986.
The value for `NC(=O)N1C(=O)C2C(C1=O)C1C=C(c3ccc(CO)cc3)C2C(C2CC2)N1Cc1sc2ccccc2c1Cl` (stereo not given) was 0.965; that for `C=CCN1C(=O)[C@@]2(O[C@@H](CCn3cc([C@H](O)c4ccccc4)nn3)[C@H]([Si](C)(C)c3ccc(OC)cc3)[C@H]2C)c2ccccc21` was -1.05.
To `CC1CC/C=C\[C@H]2OC34C=CCN(CCN5CCOCC5)C(=O)[C@H]3N(CCO)C(=O)[C@@H]4C2C(=O)O1` (stereo not given in full) belongs -0.507; to `C=CCOC(=O)[C@H]1[C@@H]2C(=O)O[C@@H](c3ccccc3)[C@@H](c3ccccc3)N2[C@@H](c2ccc(OCCOC(=O)[C@H]3C[C@H]4C(=O)N[C@@H](Cc5ccccc5)C(=O)N4[C@H]3c3ccc(O)cc3)cc2)[C@]12C(=O)Nc1ccc(I)cc12`, -0.7.
Turning to `COc1ccc(C#Cc2ccc3c(c2)[C@]2(C(=O)N3)[C@H](C(=O)N3CCc4cc(OC)c(OC)cc4C3)[C@H]3C(=O)O[C@H](c4ccccc4)[C@H](c4ccccc4)N3[C@@H]2c2ccc(O)cc2)cc1`, the z-score was -0.522.
Take `O=C1O[C@@H](c2ccccc2)[C@@H](c2ccccc2)N2[C@@H](c3ccccc3OCCO)[C@]3(C(=O)Nc4ccccc43)[C@@H](C(=O)NC[C@H](O)c3ccccc3)[C@H]12`: the z-score is -1.53.
Regarding `C[C@]1(C(=O)NC2CC2)c2ccccc2C(=O)N(Cc2ccc(OC(F)(F)F)cc2)[C@H]1c1ccc(CO)cc1`, the z-score was -0.176.
Consider `NC(=O)NCC#Cc1ccc2c(c1)[C@]1(C(=O)N2)[C@H](C(=O)Nc2nc3ccccc3s2)[C@H]2C(=O)O[C@H](c3ccccc3)[C@H](c3ccccc3)N2[C@@H]1c1ccc(O)cc1`, for which the z-score is 0.234.
Take `COc1ccc(CCNC(=O)[C@@]2(Sc3ccc(C)cc3)CC(=O)N(Cc3cc(C(F)(F)F)cc(C(F)(F)F)c3)[C@@H]2c2ccc(CO)cc2I)cc1`: the z-score is 0.154.
As to `CN(C)CCCNC(=O)[C@@H]1c2ccccc2C(=O)N(Cc2ccc(OC(F)(F)F)cc2)[C@H]1c1ccc(CO)cc1`, the z-score was 1.71.
As for `COCCCNC(=O)[C@@]1(Sc2ccc(C)cc2)CC(=O)N(C2Cc3ccccc3C2)[C@@H]1c1ccc(CO)cc1I`, the z-score is -0.126.
With `CCCCC(CC)C(O)C1C=CC2C(=O)N(c3ccccc3)C(=O)C2N1Nc1ccc([N+](=O)[O-])cc1` (stereo not given), the z-score was -0.561.
Take `CC(C)C(=C=CC[C@@H](O)c1ccccc1OCCO)C[C@@H](O)COCc1ccccc1`: the z-score is 1.03.
Take `C[C@H]1C2=C3C(CC[C@H]4C(OCc5ccc(F)cc5C(F)(F)F)OC[C@](C)([C@@H]34)N(C(=O)OC(C)(C)C)C2)C2COC(=O)OCC21` (stereo not given in full): the z-score was -1.17.
Consider `CCOC(=CC(=O)OC)CC(O)c1cccc(Cl)c1` (stereo not given), for which the z-score was 0.738.
To `COc1cc(OC)c(C(O)C2C=CC3C(=O)N(c4ccccc4)C(=O)C3N2Nc2ccc(C#N)cc2)cc1Br` (stereo not given) belongs 0.423; to `CN(C)CCCNC(=O)[C@@H]1c2ccccc2C(=O)N(CC23CC4CC(CC(C4)C2)C3)[C@H]1c1ccc(CO)cc1`, -0.104; to `COc1cc2c(cc1OC)CN(C(=O)[C@H]1[C@@H]3C(=O)O[C@@H](c4ccccc4)[C@@H](c4ccccc4)N3[C@@H](c3ccc(OCCO)cc3)[C@]13C(=O)Nc1ccc(C#CCCO)cc13)CC2`, 0.269.
`COCCOC(=O)N1C(=O)[C@@]2(c3cc(C#CC4=CCCCC4)ccc31)[C@H](c1ccccc1OCCO)N1[C@H](c3ccccc3)[C@H](c3ccccc3)OC(=O)[C@H]1[C@@H]2C(=O)N1CCc2cc(OC)c(OC)cc2C1`: the z-score is 0.697.
